From PubChem BioAssay AID1159606 (Sanford-Burnham Center for Chemical Genomics, 2016)
The whole screen tested about 360,000 compounds, of which about 7,300 (2%) were called active. Cut-off read from the data, not from the text of the source: active = inhibition above about 50%; inactive = the rest. The full list was thinned out, with actives kept by preference.

Assay: blockers of TWEAK-induced Fn14 reporter activity – luciferase reporter cells, uHTS, primary screen (AID 1159606)
Details: TWEAK-stimulated Fn14 reporter cells, luciferase luminescence, 8 h; at 10 µM; hits give high values

Row | SMILES | inhibition
1 | CNC(=O)c1sc(Nc2ccc(OCc3ccccc3)cc2)nc1C | 32.3% (inactive)
2 | Cc1n[nH]c(=O)c2c(NC(=O)COC(=O)c3ncc(Cl)c(Cl)c3Cl)oc(C)c12 | -5.62% (inactive)
3 | COc1ccc2occ(C(=O)c3ccc(N=C(C)N(C)C)cc3)c2c1 | -30.2% (inactive)
4 | CC1=NN(C(=O)CCCc2ccccc2)C(O)(C(F)(F)F)C1 (stereo not drawn) | -10.4% (inactive)
5 | S=C(NCc1ccco1)Nc1ccc2c(c1)OCCO2 | 2.21% (inactive)
6 | CN1CCN(c2ccc(NC(=O)c3ccc4c(c3)OCCO4)cc2Cl)CC1 | 17.5% (inactive)
7 | COc1ccc(/C=N/NC(=O)C(C)N(c2ccc(OC)cc2)S(C)(=O)=O)cc1 (stereo not drawn) | 6.28% (inactive)
8 | Cc1ccc(S(=O)(=O)CCC(=O)Nc2nnc(CC(C)C)s2)cc1 | -1.46% (inactive)
9 | O=C(NCC(=O)N1CCN(c2ccccc2F)CC1)c1cccs1 | -8.04% (inactive)
10 | COc1ccccc1CNc1nc(Nc2ccccc2Cl)c2sccc2n1 | 61.9% (active)
11 | O=C(CSc1ccc([N+](=O)[O-])cn1)Nc1ccc(N2CCOCC2)c(Cl)c1 | -16.6% (inactive)
12 | COc1cccc(NS(=O)(=O)c2ccc3[nH]cc(C(=O)NCCCOC(C)C)c(=O)c3c2)c1 | -0.08% (inactive)
13 | O=C(Nc1ccc(S(=O)(=O)N2CCCCCC2)cc1)c1c(F)cccc1F | 2.17% (inactive)
14 | Cc1ccc2c(c1)N(CC(=O)N1CCC(O)CC1)C(=O)CO2 | 33.3% (inactive)
15 | CSc1nc(-c2ccccc2)nc(C(Cl)Cl)n1 | 65.2% (active)
16 | COc1ccc(-c2cc(C(F)(F)F)nc(S(C)(=O)=O)n2)cc1OC | 76.2% (active)
17 | Nc1[nH]c(C(=O)c2ccccc2)c(-c2ccc(Br)cc2)c1C(=O)NC1CC1 | -5.57% (inactive)
18 | Cc1cc(C)n2c(Nc3c(C)cccc3C)c(CCc3ccccc3)nc2n1 | -5.1% (inactive)
19 | CCCCOC(=O)Nc1sc2nc(C)cc(C)c2c1-n1cccc1 | 0.84% (inactive)
20 | O=C(COC(=O)c1ccco1)Nc1ccc(Cl)cn1 | -3.57% (inactive)

Row | SMILES | inhibition
21 | CC(C)(O)C1=C[N+](=O)CC=C1 | 13.1% (inactive)
22 | O=C(CN1CCN(C2CCS(=O)(=O)C2)CC1)N1N=C(c2ccc(Cl)cc2)CC1c1ccco1 (stereo not drawn) | 73.8% (active)
23 | Cc1ccc([C@@H]2CC(=O)[C@@H]3CN(S(=O)(=O)c4ccc(C)cc4)[C@H](c4ccccc4F)C[C@@H]3N2S(=O)(=O)c2ccc(Cl)cc2)cc1 | -13.3% (inactive)
24 | O=[N+]([O-])c1cc2ccccc2nc1-c1ccccc1 | -7.41% (inactive)
25 | CCc1ccccc1NC(=O)/C(=C/c1ccccc1)c1ccccc1 | -19.8% (inactive)
26 | CN(C(=O)COC(=O)Cn1cnc2c1c(=O)n(C)c(=O)n2C)C1(C#N)CCCCC1 | -7.55% (inactive)
27 | CCOc1ccc2nc(NC(=O)c3cc([N+](=O)[O-])ccc3N3CCOCC3)sc2c1 | 58.5% (active)
28 | CSC1=NN(c2ccccc2)CN(c2ccccc2)N1C | 11.5% (inactive)
29 | O=C1CC(NNc2ccccc2)C(=O)N1c1cccc(Cl)c1 (stereo not drawn) | 15.1% (inactive)
30 | Cc1cc(=O)oc2c3c(cc(OCC(=O)NCC(O)c4ccccc4)c12)OC(C)(C)CC3 (stereo not drawn) | -0.31% (inactive)
31 | C=CCn1nc(C(=O)OCC)cc1-c1sc(NC(=O)c2ccccc2)nc1C | 32.2% (inactive)
32 | CC1=CC=CC2=N/C(=N\S(=O)(=O)c3ccc(F)cc3F)c3ccccc3CN12 | -4.26% (inactive)
33 | CC1(C(=O)NS(=O)(=O)c2ccc(C#N)cc2)CCN1C(=O)CC1CCCC1 (stereo not drawn) | 1.67% (inactive)
34 | CC(C)=C(NC(=O)c1ccco1)C(=O)NCCc1nc2ccccc2[nH]1 | 83.7% (active)
35 | Cc1ncoc1C(=O)N1CCCC(C(=O)c2ccc3c4c(cccc24)CC3)C1 (stereo not drawn) | -10.9% (inactive)
36 | O=C(Nc1ccc(NC(=O)c2cccs2)cn1)c1ccco1 | 57.4% (active)
37 | O=C(NC(=O)c1ccccc1)Nc1ccccc1O | 50.8% (active)
38 | Cc1ccc(Cn2cc(C(=O)NN)c(=O)c3ccc(F)cc32)cc1 | -2.98% (inactive)
39 | Cc1ccccc1-c1csc(C(O)c2cccc(Cl)c2)n1 (stereo not drawn) | -4.88% (inactive)
40 | CC1CCCCC1NC(=O)CN1CCC(O)(c2ccc3c(c2)OCO3)CC1 (stereo not drawn) | 3.52% (inactive)

Row | SMILES | inhibition
41 | COc1ccc(/C=N/Nc2ncnc3sc4c(c23)CCCC4)cc1O | 91.4% (active)
42 | COc1ccc(C)cc1S(=O)(=O)N(CC(=O)Nc1cccc([N+](=O)[O-])c1)c1ccc(C)cc1 | 61.9% (active)
43 | CC(C(=O)O)n1cnc2sc3c(c2c1=O)CCCC3 (stereo not drawn) | -20.1% (inactive)
44 | Cc1cccc(N2C(=O)c3ccc(C(=O)Nc4cccc(C(=O)O)c4)cc3C2=O)c1 | 8.83% (inactive)
45 | OCCC1CN(Cc2ccc(Oc3ncccn3)cc2)CCN1CCc1ccccc1 (stereo not drawn) | 75.5% (active)
46 | O=C(Nc1cccc(F)c1)[C@@H]1CCCN1 | -1.09% (inactive)
47 | CC(CC(=O)O)C(=O)c1ccc(Cl)c([N+](=O)[O-])c1 (stereo not drawn) | 0.14% (inactive)
48 | Cc1cccc(/C(N)=N/OC(=O)c2ccccc2Cl)c1 | 31.2% (inactive)
49 | Cn1ncc([N+](=O)[O-])c1C(=O)Nc1cc(Cl)ccc1Cl | -23.8% (inactive)
50 | CNC(=O)C1CCN(S(=O)(=O)c2c(C)noc2/C=C/c2cccc(C)c2)CC1 | -21.5% (inactive)
51 | O=C1C(Sc2cccc(F)c2)=C[C@@]2(O)CC[C@@H](O)[C@]1(Sc1cccc(F)c1)[C@H]2O | 31.5% (inactive)
52 | O=C(CNS(=O)(=O)c1cccc(C(F)(F)F)c1)Nc1ccccc1F | -3.29% (inactive)
53 | O=C(CCCCCn1c(=O)[nH]c2ccccc2c1=O)NCCc1c[nH]c2ccccc12 | 35% (inactive)
54 | CSc1ncccc1C(=O)Nc1ccc(C)cn1 | 1.24% (inactive)
55 | CCNc1nc(SCCOc2ccccc2)nc(N(C)C)n1 | -28.5% (inactive)
56 | Cc1ccc(NS(=O)(=O)c2cc3c(cc2Br)NC(=O)CO3)cc1C | 19.6% (inactive)
57 | CCc1nc2ccc(C(=O)Nc3ccc(OC)c(OC)c3)cn2c1N(C)C(=O)c1cccc(OC)c1 | -18.4% (inactive)
58 | COc1ccc(CNc2nnnn2C)cc1 | 2.29% (inactive)
